The record followed here is PubChem BioAssay.

SMILES strings stand for the structures. Calls of active or inactive are those of the source.

For assay [1], the system named is Human papillomavirus type 1a protein E7 (residues 44-93). Briefly: small molecules binding HPV E7 44-93 – biochemical, small-molecule microarray, residues 44-93, 635 nm fluorescence, primary screen (AID 1108).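 Note: E7 fragment applied at 1 µg/mL in TBST for 1 h at 4 C; score combines spot fluorescence with its signal to noise ratio.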 As to conditions: fluorescence 635 nm, higher = more signal.
A short description of assay [2]: hepatitis C replication reporter changes, two-sided – Huh7 cells, luciferase reporter, HCV replication inhibitor project, primary screen (AID 1109).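 Note: huh7 hepatoma cells harbouring a luciferase neomycin HCV replicon reporter; luciferase luminescence as measure of HCV replicon replication; test concentration not given here.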 As to conditions: Huh7 HCV replicon luciferase reporter, 48 h; higher = more signal. In general terms: In a reporter assay the amount or activity of a reporter protein is the signal.
In assay [3] the target is Left-right determination factor 2 (Homo sapiens) (UniProt O00292). The assay is described as follows: small molecules binding LEFTY2 protein – biochemical, small-molecule microarray, 635 nm fluorescence scan, primary screen (AID 1110). As to conditions: higher = more signal.
The target of assay [4] is Calmodulin-1 (Homo sapiens) (UniProt P0DP23). The assay is described as follows: small molecules binding calmodulin-1 with EGTA – biochemical, small-molecule microarray, Cy5-labelled CALM1, profiling panel (AID 1111).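 Note: labelled calmodulin applied in Tris saline Tween buffer holding calcium plus EGTA and DTT.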 As to conditions: Cy5-CALM1 binding fluorescence, higher = more signal.
Assay [5] shares this target. Briefly: small molecules binding Ca-loaded calmodulin-1 – biochemical, small-molecule microarray, Cy5-labelled CALM1, plus calcium, artefact control for SMM control-protein annotation, profiling panel (AID 1112).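 Note: score merges spot fluorescence with signal to noise from triplicate slides.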 As to conditions: Cy5-CALM1 binding fluorescence, higher = more signal.
A short description of assay [6]: probe aWnt5a binding to arrayed compounds – biochemical, biotinylated probe, 635/667 nm fluorescence, primary screen (AID 1113).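 Note: score merges 667 nm fluorescence intensity with signal-to-noise per printed feature.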 As to conditions: small-molecule microarray, higher = more signal.
A short description of assay [7]: probe aShh binding to arrayed compounds – biochemical, biotinylated probe, 635/667 nm fluorescence, primary screen (AID 1114).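 Note: probe is biotin-labelled aShh protein from a stem cell growth factor screen; measures binding of labelled protein to compounds printed on the slide; score merges feature fluorescence at 667 nm with signal-to-noise.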 As to conditions: small-molecule microarray, higher = more signal.
Assay [8] can be described thus: probe aNog binding to arrayed compounds – biochemical, biotinylated probe, 635/667 nm fluorescence, primary screen (AID 1115).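 Note: probe is biotinylated aNog protein used at 0.15 µg/mL for 1 h at 4 C; z-score combines 667 nm fluorescence of each spot with its signal to noise.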 As to conditions: small-molecule microarray, higher = more signal.
In assay [9] the target is Torsin-1A-interacting protein 1 (Homo sapiens) (UniProt Q5JTV8). Briefly: compound microarray binding of lysate hLAP1 – cell lysate, small-molecule microarray, COS7 lysate, 635/667 nm fluorescence, primary screen (AID 1116). As to conditions: 635 nm fluorescence, higher = more signal.
Assay [10] concerns the target Alpha-bungarotoxin (Bungarus multicinctus) (UniProt P60615). Briefly: compounds binding labelled alpha-BTX control protein – biochemical, small-molecule microarray, Alexa647 label, 635/667 nm fluorescence, artefact control for SMM control protein annotation, profiling panel (AID 1117). As to conditions: alpha-BTX-A647 binding fluorescence, higher = more signal.
Assay [11] concerns the target Albumin (Bos taurus) (UniProt P02769). The assay is described as follows: compounds binding labelled BSA control protein – biochemical, small-molecule microarray, Alexa647 label, 635/667 nm fluorescence, artefact control for SMM control protein annotation, profiling panel (AID 1118).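 Note: score merges 667 nm emission intensity and signal-to-noise per printed compound spot.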 As to conditions: BSA-A647 binding, fluorescence 635 nm, higher = more signal.
The nature of assay [12]: probe aXIP binding to arrayed compounds – biochemical, NeuroSMM set, 635/667 nm fluorescence, primary screen (AID 1119).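 Note: probe is the protein aXip251-270 applied at 1 µg/mL to compound-printed slides; binding of probe to printed compounds measured as 667 nm fluorescence plus signal to noise.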 As to conditions: small-molecule microarray, higher = more signal, called active from +8 up or from −8 down.
Assay [13] in a line: probe aNOTCH3 binding on compound microarray – biochemical, small-molecule microarray, 635/667 nm fluorescence, primary screen (AID 1120).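 Note: probe is a biotin-tagged antibody raised against NOTCH3 rather than NOTCH3 protein; score merges spot fluorescence near 667 nm with spot signal to noise.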 As to conditions: higher = more signal.
The nature of assay [14]: probe aNOTCH2 binding on compound microarray – biochemical, small-molecule microarray, 635/667 nm fluorescence, primary screen (AID 1121).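 Note: score merges feature fluorescence read at 667 nm with its signal to noise.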 As to conditions: higher = more signal.
Assay [15] has as its target Carbonic anhydrase 2 (Homo sapiens) (UniProt P00918). The assay is described as follows: compounds binding carbonic anhydrase 2 – biochemical, small-molecule microarray, Alexa647-labelled CAII, profiling panel (AID 1122). As to conditions: CAII-A647 binding fluorescence, higher = more signal.
A short description of assay [16]: COS7 lysate on small-molecule microarray, probe aHis, 635 nm (AID 1123).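 Note: z-score combines 667nm fluorescence intensity with signal-to-noise per printed compound spot.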 As to conditions: COS7 cell lysate, fluorescence, higher = more signal.
Assay [17] can be described thus: probe aLAP1 signal on lysate-treated microarray – cell lysate, small-molecule microarray, COS7 lysate, primary screen (AID 1124).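 Note: lysate comes from COS7 cells expressing LAP1 and is applied at 0.3 µg/mL; score merges spot fluorescence near 667 nm with signal-to-noise over triplicate slides.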 As to conditions: probe aLAP1, fluorescence, higher = more signal.
Assay [18] concerns Sam68 (KHDRBS1). The assay is described as follows: compounds binding KHDRBS1 protein – biochemical, small-molecule microarray, 635 nm fluorescence, primary screen (AID 1125).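 Note: score merges 667 nm channel intensity with signal to noise over triplicate slides.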 As to conditions: higher = more signal.
The test system of assay [19] is Chordin-like protein 2 (CHRDL2). Briefly: compounds binding chordin-like 2 – biochemical, small-molecule microarray, 635 nm fluorescence, primary screen (AID 1126).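 Note: printed compound slides probed with Chrdl2 protein at 4 µg/mL for 1 h at 4 C; score merges 667 nm emission intensity with signal to noise over three replicate slides.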 As to conditions: fluorescence 635 nm, higher = more signal.
For assay [20], the target named is Concanavalin-A (Canavalia ensiformis) (UniProt P02866). Briefly: compounds binding concanavalin A lectin – biochemical, small-molecule microarray, Alexa647 label, 635 nm, artefact control for SMM control protein annotation, primary screen (AID 1127).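 Note: z combines 667 nm emission intensity with signal-to-noise across three replicate slides.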 As to conditions: ConA-A647 binding fluorescence, higher = more signal.
Chain of Concanavalin-A (Canavalia ensiformis) (P02866 whole entry, looked up): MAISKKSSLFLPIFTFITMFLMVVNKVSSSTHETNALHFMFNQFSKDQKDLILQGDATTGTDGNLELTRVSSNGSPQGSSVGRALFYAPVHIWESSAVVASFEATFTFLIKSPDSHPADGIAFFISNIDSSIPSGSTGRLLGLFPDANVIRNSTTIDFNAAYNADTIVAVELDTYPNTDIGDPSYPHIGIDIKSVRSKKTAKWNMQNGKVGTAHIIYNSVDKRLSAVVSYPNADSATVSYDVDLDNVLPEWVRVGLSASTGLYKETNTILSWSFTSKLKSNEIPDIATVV

Chain of Torsin-1A-interacting protein 1 (Homo sapiens) (Q5JTV8 whole entry, looked up): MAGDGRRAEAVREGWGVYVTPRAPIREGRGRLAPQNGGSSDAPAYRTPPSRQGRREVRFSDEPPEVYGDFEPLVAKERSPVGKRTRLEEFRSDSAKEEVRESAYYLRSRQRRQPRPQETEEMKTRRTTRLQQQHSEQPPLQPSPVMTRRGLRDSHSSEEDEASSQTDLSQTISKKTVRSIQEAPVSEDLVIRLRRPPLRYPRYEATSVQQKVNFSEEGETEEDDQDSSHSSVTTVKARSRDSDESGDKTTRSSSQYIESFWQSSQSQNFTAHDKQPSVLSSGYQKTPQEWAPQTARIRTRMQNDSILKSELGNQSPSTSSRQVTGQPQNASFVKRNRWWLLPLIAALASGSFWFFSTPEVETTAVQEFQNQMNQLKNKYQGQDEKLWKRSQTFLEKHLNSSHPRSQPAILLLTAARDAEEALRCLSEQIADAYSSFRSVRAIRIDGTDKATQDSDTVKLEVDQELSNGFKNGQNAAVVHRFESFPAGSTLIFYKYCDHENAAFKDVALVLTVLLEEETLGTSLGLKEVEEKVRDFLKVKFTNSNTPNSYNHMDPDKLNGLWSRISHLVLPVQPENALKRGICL
Chain of Alpha-bungarotoxin (Bungarus multicinctus) (P60615 whole entry, looked up): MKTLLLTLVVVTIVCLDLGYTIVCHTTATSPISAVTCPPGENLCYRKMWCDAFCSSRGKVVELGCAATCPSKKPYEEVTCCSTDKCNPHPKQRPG
Chain of Left-right determination factor 2 (Homo sapiens) (O00292 whole entry, looked up): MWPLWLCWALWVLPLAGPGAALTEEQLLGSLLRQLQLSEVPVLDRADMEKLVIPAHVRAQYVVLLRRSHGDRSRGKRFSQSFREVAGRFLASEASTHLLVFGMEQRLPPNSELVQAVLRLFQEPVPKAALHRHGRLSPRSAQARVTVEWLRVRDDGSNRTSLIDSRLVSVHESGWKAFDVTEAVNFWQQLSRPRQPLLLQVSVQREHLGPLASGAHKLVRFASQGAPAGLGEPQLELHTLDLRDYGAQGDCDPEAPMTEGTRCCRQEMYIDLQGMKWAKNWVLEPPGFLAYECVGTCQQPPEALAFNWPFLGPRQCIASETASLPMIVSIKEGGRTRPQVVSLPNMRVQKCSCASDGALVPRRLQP
Chain of Albumin (Bos taurus) (P02769 whole entry, looked up): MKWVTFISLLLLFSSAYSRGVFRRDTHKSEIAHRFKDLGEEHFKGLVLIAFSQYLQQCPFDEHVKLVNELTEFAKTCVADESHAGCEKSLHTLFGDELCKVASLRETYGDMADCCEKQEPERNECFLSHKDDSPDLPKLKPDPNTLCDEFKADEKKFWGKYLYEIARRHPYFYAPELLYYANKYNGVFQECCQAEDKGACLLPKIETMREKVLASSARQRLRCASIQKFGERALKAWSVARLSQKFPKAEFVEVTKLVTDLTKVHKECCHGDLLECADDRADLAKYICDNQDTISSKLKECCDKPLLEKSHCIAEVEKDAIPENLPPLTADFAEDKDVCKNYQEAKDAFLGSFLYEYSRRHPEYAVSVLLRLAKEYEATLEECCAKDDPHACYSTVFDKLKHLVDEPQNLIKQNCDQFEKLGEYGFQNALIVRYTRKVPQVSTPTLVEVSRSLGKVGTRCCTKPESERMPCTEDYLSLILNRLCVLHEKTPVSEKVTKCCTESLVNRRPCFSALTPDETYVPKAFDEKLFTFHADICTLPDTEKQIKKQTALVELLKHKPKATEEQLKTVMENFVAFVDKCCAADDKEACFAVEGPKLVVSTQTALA

`CCCC[C@H]1CN2[C@@H](CC[C@@H](C)[C@@H]2c2ccc(Br)cc2)C(=O)O1`: the composite z-score is 1.01 in assay [1]; 0.671 in [3]; 0.849 in assay [4]; -0.0228 in [5]; -0.158 in [6]; 0.0121 in assay [7]. The composite z-score in [8] is -0.188; in assay [9], 0.755; in assay [10], 0.678; in assay [11] it was 0.738; in assay [13], -0.137; in assay [14], -0.183. The composite z-score was 0.397 in assay [15]; 0.615 in assay [16]; 1.59 in assay [17]; 1.29 in [18]; 0.549 in assay [19]; 0.764 in assay [20]. Moreover, the z-score in assay [2] was -1.04. Moreover, the composite Z-score in [12] is 0.689 (inactive).

Take `O=C1CCCC=C1C(O)c1ccc([N+](=O)[O-])cc1` (stereo not given): the composite z-score was -0.607 in assay [1]; 0.387 in assay [3]; -0.79 in assay [4]; -0.499 in [5]; -0.101 in assay [6]; -0.288 in assay [7]. Besides, the composite z-score in assay [8] is -0.489; in assay [9] it was 0.315; in [10], -0.237; in assay [11], 0.265; in assay [13] it was 0.0494; in assay [14], -0.148. In addition, the composite z-score is -0.187 in [15]; -0.251 in assay [16]; 0.0252 in [17]; -0.311 in [18]; 0.0616 in assay [19]; -0.343 in assay [20]. The same molecule registered a z-score in [2] of -0.67. Also, the composite Z-score in assay [12] was -0.163 (inactive).

In the case of `CCN1C(=O)[C@H]2[C@H]3[C@H](O)[C@H](O)CC(=NOC[C@@H](O)COCc4ccco4)[C@H]3CC[C@H]2C1=O`, the composite z-score in assay [1] is 0.296; in assay [3], 1.41; in assay [4] it was -2.21; in assay [5], -2.59; in [6] it was -0.216; in [7], -0.2. Also, the composite z-score in [8] is -0.878; in assay [9], -0.0551; in assay [10], -0.441; in assay [11], 0.532; in assay [13] it was -0.18; in [14], -0.16. Further, the composite z-score was 0.093 in assay [15]; -0.303 in [16]; 0.0965 in assay [17]; 0.971 in [18]; 1.5 in assay [19]; -1.26 in assay [20]. This molecule also showed a z-score in [2] of -0.389. The composite Z-score in assay [12] was 0.525 (inactive).

As to `COc1ccc(O[C@H]2C=C[C@@H](c3ccccc3)O[C@@H]2COC(=O)NCc2cccc3ccccc23)cc1`, the composite z-score is 0.125 in [1]; -0.0808 in assay [3]; -0.413 in [4]; -0.329 in assay [5]; -0.104 in assay [6]; 0.23 in [7]. Moreover, the composite z-score in assay [8] is -0.116; in assay [9], 0.469; in assay [10], 0.33; in assay [11], -0.194; in assay [13], -0.191; in [14] it was -0.159. Also, the composite z-score in [15] is -0.219; in assay [16] it was -0.146; in assay [17], -0.0544; in [18], -0.0446; in assay [19], 0.281; in assay [20], 0.335. The z-score in [2] is -2.19. Also, in assay [12], the composite Z-score was -0.341 (inactive).

For `CCOC(=O)[C@H](Cc1ccccc1)NC(=O)CCC1CC(OC(=O)NCc2ccc3c(c2)OCO3)CC2(CCCC(COC(=O)NCCOc3ccccc3)O2)O1` (stereo not given in full), the composite z-score in [1] was 1.24; in assay [3] it was 0.753; in assay [4] it was 0.505; in [5] it was -0.166; in assay [6], -0.15; in assay [7] it was -0.223. The composite z-score in assay [8] was -0.0047; in [9] it was 0.301; in assay [10] it was 0.495; in assay [11], -0.245; in assay [13], 0.0636; in assay [14] it was -0.034. Besides, the composite z-score in assay [15] was 0.109; in assay [16], 1.52; in assay [17] it was -0.252; in [18], 1.29; in [19], 0.58; in assay [20], 1.13. Moreover, the z-score in assay [2] is -0.682. Moreover, the composite Z-score in [12] is -0.344 (inactive).
